Laboratory results: the supplement of paper PMC7411640
Structures can show the parent of a compound that is named as a salt.

tested on: MDA-MB-468; experiment: phospho-S6 immunofluorescence (DAPI-normalised), per-plate z-score; higher = higher phospho-S6 signal (less pathway suppression); conditions: co-treatment: GDC0941 450 nM; 24 h
Protocol: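 GPCR-targeted compound library (MedChemExpress HY-L006) tested on MDA-MB-468 PTEN-null TNBC cells in 384-well plates at 0.1, 1 or 10 uM, combined with vehicle, GDC0941 450 nM or lapatinib 1 uM, for 24 h. Phospho-S6 (S240/244) immunofluorescence normalised to DAPI and expressed as a per-plate z-score; values are the mean of biological triplicates.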

SMILES	phospho-S6 immunofluorescence (z-score)
C(=C\c1ccccc1)/CN1CCN(C(c2ccccc2)c2ccccc2)CC1 [Cinnarizine] (compound 10 µM)	0.86
COc1cc2c(cc1OC)CN(C(=O)[C@@H](NCc1ccncc1)C(C)(C)C)CC2 (compound 10 µM)	0.85
CCN(CC)CCNC(=O)c1cc(Cl)c(N)cc1OC [Metoclopramide (hydrochloride hydrate)] (compound 10 µM)	-0.35
CN(C)CCOC(c1ccccc1)c1ccccc1 [Diphenhydramine (hydrochloride)] (compound 10 µM)	-0.32
CNC(=O)c1cnn(-c2nc(N)c3ncn([C@@H]4O[C@H](CO)[C@@H](O)[C@H]4O)c3n2)c1 [Regadenoson] (compound 10 µM)	1.19
C[C@](N)(Cc1ccc(O)c(O)c1)C(=O)O (compound 10 µM)	-0.58
O=C(O[C@H]1CN2CCC1CC2)N1CCc2ccccc2[C@@H]1c1ccccc1 [Solifenacin (hydrochloride)] (compound 10 µM)	0.75
C[C@H](Cc1cc2c(c(C(N)=O)c1)N(CCCO)CC2)NCCOc1ccccc1OCC(F)(F)F [Silodosin] (compound 10 µM)	-0.57
CC(=O)N[C@H](Cc1ccc2ccccc2c1)C(=O)N[C@H](Cc1ccc(Cl)cc1)C(=O)N[C@H](Cc1cccnc1)C(=O)N[C@@H](CO)C(=O)N(C)[C@@H](Cc1ccc(O)cc1)C(=O)N[C@H](CC(N)=O)C(=O)N[C@@H](CC(C)C)C(=O)N[C@@H](CCCCNC(C)C)C(=O)N1CCC[C@H]1C(=O)N[C@H](C)C(N)=O [Abarelix] (compound 10 µM)	0.77
C[C@@H](NCCCc1cccc(C(F)(F)F)c1)c1cccc2ccccc12 [Cinacalcet (hydrochloride)] (compound 10 µM)	-5.88
CNc1nc(NCc2ccc(NS(C)(=O)=O)cc2Cl)cc(-c2ccccn2)n1 (compound 10 µM)	-3.45
C[C@H](NC(=O)c1c(C(F)F)nn(C)c1Oc1cccc(C(F)(F)F)c1)c1ccc(C(=O)O)cc1 (compound 10 µM)	0.32
CC[N+](CC)(CC)CCOc1cccc(OCC[N+](CC)(CC)CC)c1OCC[N+](CC)(CC)CC [Gallamine Triethiodide] (compound 10 µM)	0.5
CCCN(CCc1cccs1)C1CCc2c(O)cccc2C1 (racemic) [rac-Rotigotine (Hydrochloride)] (compound 10 µM)	-0.62
Cc1ccccc1N1CCN(CCc2nnc3n2CCCC3)CC1 [Dapiprazole (hydrochloride)] (compound 10 µM)	0.31
CCCCc1oc2ccc(NS(C)(=O)=O)cc2c1C(=O)c1ccc(OCCCN(CCCC)CCCC)cc1 [Dronedarone] (compound 10 µM)	-3.7
CN(C)[C@@H]1CCc2[nH]c3ccc(NC(=O)c4ccc(F)cc4)cc3c2C1 (compound 10 µM)	0.67
COCCCN1CCC(NC(=O)c2cc(Cl)c(N)c3c2OCC3)CC1 [Prucalopride] (compound 10 µM)	0.54
COc1ccccc1OCCNCC(O)COc1cccc2[nH]c3ccccc3c12 (centres undefined) [Carvedilol] (compound 10 µM)	-4.07
C=CCc1ccccc1OCC(O)CNC(C)C (centres undefined) [Alprenolol (hydrochloride)] (compound 10 µM)	0.45

SMILES	phospho-S6 immunofluorescence (z-score)
CCCCCCCCOc1ccccc1C(=O)Nc1ccc(C(=O)OCC[N+](C)(CC)CC)cc1 [Otilonium (bromide)] (compound 10 µM)	-1.43
C[C@H]1C[C@H]2[C@@H]3CCC4=CC(=O)C=C[C@]4(C)[C@@]3(F)[C@@H](O)C[C@]2(C)[C@@]1(O)C(=O)CO [Betamethasone] (compound 10 µM)	-1.59
N=C(N)N/N=C/c1c(Cl)cccc1Cl [Guanabenz (Acetate)] (compound 10 µM)	0.61
NC[C@H](O)c1ccc(O)c(O)c1 [Norepinephrine (bitartrate monohydrate)] (compound 10 µM)	0.52
CCNC(=O)[C@@H]1CCCN1C(=O)[C@H](CCCN=C(N)N)NC(=O)[C@H](CC(C)C)NC(=O)[C@@H](C)NC(=O)[C@H](Cc1ccc(O)cc1)NC(=O)[C@H](CO)NC(=O)[C@H](Cc1c[nH]c2ccccc12)NC(=O)[C@H](Cc1cnc[nH]1)NC(=O)[C@@H]1CCC(=O)N1 [Alarelin (Acetate)] (compound 10 µM)	0.86
CCOc1cc(N)c(Cl)cc1C(=O)NCC1CN(Cc2ccc(F)cc2)CCO1 (centres undefined) [Mosapride (citrate)] (compound 10 µM)	0.76
O=C(c1ccc(F)cc1)C1CCN(CCn2c(=O)[nH]c3ccccc3c2=O)CC1 [Ketanserin (tartrate)] (compound 10 µM)	0.46
CCCN[C@H]1CCc2nc(N)sc2C1 [Pramipexole (dihydrochloride)] (compound 10 µM)	0.87
O=C(O)CC1CCC2(CC1)CCN(c1cc(OC(F)(F)F)ccc1Cl)CC2 (compound 10 µM)	0.09
C[C@H](NC(=O)C(C)(C)Oc1ccc(C(F)(F)F)cn1)[C@@H](Cc1ccc(Cl)cc1)c1cccc(C#N)c1 [Taranabant] (compound 10 µM)	-4.19
CC(C)(C)NC[C@H](O)COc1nsnc1N1CCOCC1 [(S)-Timolol (Maleate)] (compound 10 µM)	-0.17
Cc1ccc(Sc2ccccc2N2CCNCC2)c(C)c1 [Vortioxetine (hydrobromide)] (compound 10 µM)	-5.79
OCCN1CCN(CCCN2c3ccccc3Sc3ccc(Cl)cc32)CC1 [Perphenazine] (compound 10 µM)	-1.28
Cc1cc(C(C)(C)C)c(O)c(C)c1CC1=NCCN1 [Oxymetazoline (hydrochloride)] (compound 10 µM)	0.28
c1ccc(NCc2ccc(CNc3ccccn3)cc2)nc1 (compound 10 µM)	0.88
CCCN(CCc1cccs1)[C@H]1CCc2c(O)cccc2C1 [Rotigotine] (compound 10 µM)	0.53
COc1ccc(CNC(=O)c2sc3nc(C)cc(C)c3c2N)cc1 (compound 10 µM)	-1.98
CN1CCN(C2=Nc3ccccc3Oc3ccc(Cl)cc32)CC1 [Loxapine] (compound 10 µM)	0.6
CC(=O)OCC(=O)[C@@]12OC(C)(C)O[C@@H]1C[C@H]1[C@@H]3C[C@H](F)C4=CC(=O)C=C[C@]4(C)[C@@]3(F)[C@@H](O)C[C@@]12C [Fluocinonide] (compound 10 µM)	-0.28
